# The entries come from a sample that favours the strongest signals as a whole.
# Legend:
# Test in all cases: glycan array binding signal (z-score within array); higher = stronger binding
# Settings in all cases: glycan notation: IUPAC condensed, linker removed
# [1] = target: GlcNAc(b1-4)GlcNAc(b1-4)GlcNAc(b1-4)GlcNAc(b1-4)GlcNAc
# Method in brief: (§1)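 Glycan array binding is given as a within-array Z-score, which can be read as non-binding when negative. The arrays, 3228 of them, came from the Consortium for Functional Glycomics database and were retained only where the protein sequence was available. Z-scores were averaged across arrays of the same protein sequence at different concentrations or buffers and across linkers.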
# Kdn(a2-6)Gal(b1-4)GlcNAc = target: Kdn(a2-6)Gal(b1-4)GlcNAc
# Method in brief: as §1
# [2] = target: Man(a1-2)Man(a1-3)[Man(a1-6)]Man(a1-6)[Man(a1-2)Man(a1-3)]Man(b1-4)GlcNAc(b1-4)GlcNAc
# Method in brief: as §1
# [3] = target: Man(a1-3)[Man(a1-6)]Man(a1-6)[Man(a1-3)]Man
# Method in brief: as §1
# [4] = target: Neu5Ac(a2-3)Gal(b1-3)GalNAc(b1-4)[Neu5Ac(a2-3)]Gal(b1-4)Glc
# Method in brief: as §1
# [5] = target: Neu5Ac(a2-3)Gal(b1-3)GlcNAc(b1-2)Man
# Method in brief: as §1
# [6] = target: Neu5Ac(a2-3)Gal(b1-4)GlcNAc(b1-2)Man
# Method in brief: as §1
# [7] = target: Neu5Ac(a2-3)Gal(b1-4)GlcNAc(b1-2)Man(a1-3)[Neu5Ac(a2-3)Gal(b1-4)GlcNAc(b1-2)Man(a1-6)]Man(b1-4)GlcNAc(b1-4)[Fuc(a1-6)]GlcNAc
# Method in brief: as §1
# [8] = target: Neu5Ac(a2-3)Gal(b1-4)GlcNAc(b1-2)[Neu5Ac(a2-3)Gal(b1-4)GlcNAc(b1-4)]Man(a1-3)[GlcNAc(b1-4)][Neu5Ac(a2-3)Gal(b1-4)GlcNAc(b1-2)[Neu5Ac(a2-3)Gal(b1-4)GlcNAc(b1-6)]Man(a1-6)]Man(b1-4)GlcNAc(b1-4)GlcNAc
# Method in brief: as §1
# [9] = target: Neu5Ac(a2-3)Gal(b1-4)GlcNAc(b1-3)Gal(b1-4)GlcNAc(b1-3)Gal(b1-4)GlcNAc(b1-2)Man(a1-3)[Neu5Ac(a2-3)Gal(b1-4)GlcNAc(b1-3)Gal(b1-4)GlcNAc(b1-3)Gal(b1-4)GlcNAc(b1-2)Man(a1-6)]GalNAc
# Method in brief: as §1
# [10] = target: Neu5Ac(a2-3)Gal(b1-4)GlcNAc(b1-3)Gal(b1-4)GlcNAc(b1-3)[Neu5Ac(a2-3)Gal(b1-4)GlcNAc(b1-3)Gal(b1-4)GlcNAc(b1-6)]GalNAc
# Method in brief: as §1
# [11] = target: Neu5Ac(a2-3)Gal(b1-4)[Fuc(a1-3)]GlcNAc(b1-2)Man
# Method in brief: as §1
# [12] = target: Neu5Ac(a2-3)Gal(b1-4)[Fuc(a1-3)]GlcNAc(b1-3)GalNAc
# Method in brief: as §1
# [13] = target: Neu5Ac(a2-3)[GalNAc(b1-4)]Gal(b1-4)Glc
# Method in brief: as §1
# Neu5Ac(a2-6)Gal = target: Neu5Ac(a2-6)Gal
# Method in brief: as §1
# [14] = target: Neu5Ac(a2-6)Gal(b1-4)GlcNAc(b1-2)Man
# Method in brief: as §1
# [15] = target: Neu5Ac(a2-6)Gal(b1-4)GlcNAc(b1-2)Man(a1-3)Man(b1-4)GlcNAc(b1-4)GlcNAc
# Method in brief: as §1
# [16] = target: Neu5Ac(a2-6)Gal(b1-4)GlcNAc(b1-2)Man(a1-6)[GlcNAc(b1-2)Man(a1-3)]Man(b1-4)GlcNAc(b1-4)GlcNAc
# Method in brief: as §1
# [17] = target: Neu5Ac(a2-6)Gal(b1-4)GlcNAc(b1-3)Gal(b1-3)GlcNAc
# Method in brief: as §1
# [18] = target: Neu5Ac(a2-6)Gal(b1-4)GlcNAc(b1-3)Gal(b1-4)GlcNAc(b1-3)Gal(b1-4)GlcNAc(b1-2)Man(a1-3)[Neu5Ac(a2-6)Gal(b1-4)GlcNAc(b1-3)Gal(b1-4)GlcNAc(b1-3)Gal(b1-4)GlcNAc(b1-2)Man(a1-6)]GalNAc
# Method in brief: as §1
# [19] = target: Neu5Ac(a2-6)Gal(b1-4)GlcNAc(b1-3)Gal(b1-4)GlcNAc(b1-3)[Neu5Ac(a2-6)Gal(b1-4)GlcNAc(b1-3)Gal(b1-4)GlcNAc(b1-6)]GalNAc
# Method in brief: as §1
# Neu5Ac(a2-8)Neu5Ac = target: Neu5Ac(a2-8)Neu5Ac
# Method in brief: as §1
# [20] = target: Neu5Ac(a2-8)Neu5Ac(a2-3)[GalNAc(b1-4)]Gal(b1-4)Glc
# Method in brief: as §1
# [21] = target: Neu5Ac9Ac(a2-3)Gal(b1-4)GlcNAc
# Method in brief: as §1
# Neu5Gc(a2-6)GalNAc = target: Neu5Gc(a2-6)GalNAc
# Method in brief: as §1
# [22] = target: Neu5Gc(b2-6)Gal(b1-4)GlcNAc
# Method in brief: as §1
binder,measurement,setting,value
"HA-00510 (Pseudomonas aeruginosa), Q02V39_PSEAB (protein) GVPIVNIATPNGAGLSNNHFRDYNVGANGLILNNATGKTQGTQLGGIILGNPNLKGQAAQVILNQVTGGNRSTLAGYTEVAGQSARVIVANPHGITCQGCGFINTPRATLTTGKPIMDGQRLERFQVDGGDIVVEGAELNVGNLEQFDLITRSAKLNAKLYAKNLNIVTGRNDVQADSLQATPRAADGSEKPQLAIDSSALGGMYAGAIRLVGTEQGVGVKLAGDMAASGGDIRIDASGKLSLAQASSQGDLKIAAQAVELNGKTYAGGSAEIRSAEELVNRQS",glycan array binding signal (z-score),[1],0.345
same,glycan array binding signal (z-score),Kdn(a2-6)Gal(b1-4)GlcNAc,-0.045
same,glycan array binding signal (z-score),[2],-0.534
same,glycan array binding signal (z-score),[3],-0.502
same,glycan array binding signal (z-score),[4],0.112
same,glycan array binding signal (z-score),[5],-0.852
same,glycan array binding signal (z-score),[6],1.18
same,glycan array binding signal (z-score),[7],0.601
same,glycan array binding signal (z-score),[8],0.048
same,glycan array binding signal (z-score),[9],3.77
same,glycan array binding signal (z-score),[10],-0.447
same,glycan array binding signal (z-score),[11],-1.16
same,glycan array binding signal (z-score),[12],2.86
same,glycan array binding signal (z-score),[13],-0.269
same,glycan array binding signal (z-score),Neu5Ac(a2-6)Gal,0.437
same,glycan array binding signal (z-score),[14],2.52
same,glycan array binding signal (z-score),[15],-0.14
same,glycan array binding signal (z-score),[16],-0.425
same,glycan array binding signal (z-score),[17],2.34
same,glycan array binding signal (z-score),[18],3.69
same,glycan array binding signal (z-score),[19],2.75
same,glycan array binding signal (z-score),Neu5Ac(a2-8)Neu5Ac,0.611
same,glycan array binding signal (z-score),[20],-0.094
same,glycan array binding signal (z-score),[21],0.419
same,glycan array binding signal (z-score),Neu5Gc(a2-6)GalNAc,-0.059
same,glycan array binding signal (z-score),[22],-0.019
